Several values for one entry are separate records, joined by “and”; a condition that tells them apart may be missing. Equal entries are not always repeated. In all, about 73,000 compounds went through this assay and about 1,800 (2.5%) were called active. Where a call stands in place of a potency, no number is given. Roughly 13% stayed inconclusive and do not appear here. Calls follow the shape of the dose curve; as a rule, active = well fitted activation curve with a large enough effect; inconclusive = small, poorly fitted or top-dose-only effect; inactive = no such curve, though single readings can be large or run the other way. The full list was thinned out, with actives kept by preference.
Potency is read from the fitted curve at half-maximal effect.

This assay is described as follows: qHTS Assay for Agonists of the Thyroid Stimulating Hormone Receptor: Activators of Intracellular cAMP Concentrations in Parental HEK 293. Also: nearly all actives have a fitted effect of over 55% in size. The note with it: parental HEK293 CNG cAMP sensor, membrane potential fluorescence; series mostly up to 57.1 µM. The text has this: NIH Chemical Genomics Center [NCGC]
NIH Molecular Libraries Screening Centers Network [MLSCN]
PI Name: Dr. Marvin Gershengorn
This cell based assay utilized a cyclic nucleotide gated ion channel (CNG) as a biosensor for cAMP induction. HEK 293 cells stably expressing the modified CNG were purchased from BD biosciences (http://www.atto.com/products/actone/features_benefits.shtml) . Stimulation of cAMP production causes the CNG to open and subsequent membrane depolarization to occur. A fluorescent membrane potential dye (BD biosciences) was utilized to detect cAMP stimulation in cells.
The cells were maintained in DMEM medium (Invitrogen) containing 10 % FBS (Hyclone), 100 units/ml Penicillin, 100 ug/ml Streptomycin (Invitrogen), and 250 ug/ml Geneticin (Invitrogen) and 1 ug/ml Puromycin (Invitrogen) at 37C in 5% CO2. This assay was used as a counterscreen to "qHTS Assay for Agonists of the Thyroid Stimulating Hormone Receptor", to control for compounds signaling through endogenous receptors and other targets of HEK 293 cells.
NCGC Assay Protocol Summary:
High Throughput Screening. Freshly passaged cells were dispensed into 1536-well assay plates at 4 ul/well in DMEM containing phenol red (Invitrogen), 10% FCS (Hyclone), and 100 units/ml Penicillin, 100 ug/ml Streptomycin (Invitrogen) and incubated at 37 C with 5% CO2 for 20 to 36 hrs before the robotic screening. The screen was initiated by addition of 4 ul/well membrane potential dye containing 100 uM RO 20-1724 (Sigma Aldrich), followed by 60 min incubation at room temperature to allow for dye equilibration across the cell membrane. 23 nl/well compound or control was then added to the assay plates, which were incubated for additional 30 min before reading a Envision fluorescence plate reader (Perkin Elmer) in bottom-read mode for fluorescence intensity (emission at 590 nm).
Keywords: cAMP, CNG Ion Channel, quantitative high throughput screening, qHTS, HTS, probe identification, CNG, cAMP, cyclic nucleotide gated ion channel PubChem
Regarding `CCCCOc1ccc(-c2nnc(-c3ccco3)o2)cc1`, the Potency was 20 µM (active).

With `Cn1c(=O)c2c(nc(N3CCCCCC3)n2CC(O)COc2ccc(Cl)cc2)n(C)c1=O` (configuration not stated), the Potency entry is “inactive”.

With `CCOC(=O)C1CCN(C(c2cc3cc(C)cc(C)c3[nH]c2=O)c2nnnn2C2CCCCC2)CC1` (configuration not stated), the Potency entry is “inactive”.

Take `CN(Cc1ccco1)c1cc(-c2ccccc2C(F)(F)F)ncn1`: the Potency entry is “inactive”.

Take `CCC/C=C(\CCC)C(NC(=O)Cc1ccccc1)c1ccc(C(=O)OC)cc1` (configuration not stated): the Potency is 15.8 µM (active).

Consider `COc1ccc(/C=C/NC(=O)Cc2ccc(OC)c(OC)c2)cc1`, for which the activation is 28.5% [at 11.4 µM] (inactive) and 7.24% [at 11.4 µM] (inactive).

In the case of `Fc1ccccc1C(c1nnnn1Cc1ccc2c(c1)OCO2)N1CCN(Cc2ccccc2)CC1` (configuration not stated), the Potency entry is “inactive”.

Take `CCC(=O)Oc1cccc(C(=O)Nc2ccc(-c3nnc(-c4ccco4)o3)cc2)c1`: the Potency entry was “inactive”.

With `CCOC(=O)c1sc(NC(=S)n2cc(C)cn2)c(C(=O)OCC)c1C`, the Potency result was “inactive”.

With `c1ccc(CSc2nnc(-c3ccco3)n2Cc2ccccc2)cc1`, the Potency was 15.8 µM (active).

As to `Nc1nonc1-c1nc2ccccc2n1Cc1ccc(F)cc1`, the Potency is 20 µM (active).

For the compound `COc1ccccc1CNCc1cccs1`, the Potency result was “inactive”.

For the compound `CN(C)CCCCNC(=O)c1ccc(Cc2nc3ccccc3[nH]2)cc1`, the Potency result was “inactive”.

As for `Cc1cc(C)cc(OCc2nnc(SCC(=O)Nc3ccccc3)o2)c1`, the Potency entry is “inactive”.

In the case of `CN(Cc1ccco1)c1ncncc1-c1ccoc1`, the Potency result was “inactive”.

`Clc1ccccc1-c1cc(NCCN2CCOCC2)ncn1`: the Potency result was “inactive”.

As for `CC(C)C(c1nnnn1CCc1ccccc1)N1CCN(C(=O)c2ccco2)CC1` (configuration not stated), the Potency entry was “inactive”.

As for `COc1ccc(CCn2nnnc2C(c2ccccc2)N2CCN(C)CC2)cc1OC` (configuration not stated), the Potency entry is “inactive”.

With `CC(C)(C)NC(=O)C(c1ccco1)N(Cc1ccc2c(c1)OCO2)C(=O)Cn1nnc2ccccc21` (configuration not stated), the Potency was 15.8 µM (active).

Take `CCN(CC)C(=O)CCC(=O)Nc1ccc(C(=O)OC)cc1`: the Potency entry was “inactive”.

With `Cc1cc2nc3c(=O)[nH]c(=O)nc-3n(C[C@H](O)[C@H](O)[C@H](O)CO)c2cc1C`, the Potency entry was “inactive”.

For the compound `CCOC(=O)c1ccc(NC(=O)CS(=O)(=O)c2cn(CC)c3ccccc23)cc1`, the Potency result was “inactive”.

In the case of `CC(C)[C@@H](OCc1ccccc1)[C@H](C)/C=N\OC[C@@H](C)[C@H](OCc1ccccc1)C(C)C`, the activation was 2.03% [at 11.4 µM] (inactive).

`CCC[C@@H]1C[C@@]1(CCC)C(NC(=O)c1ccc(-c2ccccc2)cc1)c1cccc(Cl)c1` (some centres not stated): the Potency entry was “inactive”.

With `O=C(Nc1ccc2c(c1)OCCO2)c1ccncc1`, the Potency entry was “inactive”.

With `COC(=O)c1ccc(NCC(=O)c2ccccc2)cc1`, the Potency entry was “inactive”.

As to `C/C(CCN1CCc2nc(-c3ccccc3)c(-c3ccccc3)cc2C1)=N\O[C@@H](C)c1cn([C@@H]2COC[C@@H]2O)nn1`, the activation was 0.56% [at 11.4 µM] (inactive).

`CCc1cc(=O)oc2cc(OCC(=O)N3CCCc4ccccc43)ccc12`: the Potency entry is “inactive”.

Regarding `COc1ccc2[nH]c(=O)c(CN(Cc3nnnn3CCc3ccccc3)CC3CCCO3)cc2c1` (configuration not stated), the Potency entry is “inactive”.

`COc1c(C)cccc1C(=O)Nc1cc(Cl)ccc1N1CCOCC1`: the Potency was 25.1 µM (active).

With `CCOC(=O)CCC(=O)OCC(=O)NC(C)C1CC2CCC1C2` (configuration not stated), the Potency result is “inactive”.

For `Cc1cc(N2CCN(Cc3ccc4c(c3)OCO4)CC2)n2ncnc2n1`, the Potency entry was “inactive”.

For `COC(=O)c1ccc(COC(=O)c2c(C)nn(Cc3ccccc3Cl)c2Cl)o1`, the Potency was 15.8 µM (active).

Regarding `Cc1cc(NC(=O)Cn2nc(C(F)(F)F)c3c2CCCC3)no1`, the Potency result was “inactive”.

For `O=C(c1cc(C(F)(F)F)cc(C(F)(F)F)c1)N1CCC[C@@]2(CCN(c3ccccn3)C2)C1`, the Potency was 15.8 µM (active).

Take `Cc1nc(C)c(C(=O)Nc2cccc(C)c2C)o1`: the Potency entry was “inactive”.

For the compound `C[C@@H](c1ccccc1)N1C(=O)[C@H]2[C@H]3[C@H](O)[C@H](O)C/C(=N/OC[C@@H](O)COCc4ccco4)[C@@H]3CC[C@@H]2C1=O`, the activation was 5.7% [at 11.4 µM] (inactive).

For `COc1ccccc1CN1CC2(CCN(S(=O)(=O)c3ccccc3)CC2)C1`, the Potency result was “inactive”.

With `CC(Cc1cccs1)NC(=O)NC1CCCCC1` (configuration not stated), the Potency result is “inactive”.

With `O=C(CSc1nnc(-c2cccnc2)n1Cc1ccco1)c1ccc(Cl)cc1`, the Potency result was “inactive”.

With `Cn1nnnc1SCC(=O)N1CCN(Cc2ccccc2)CC1`, the Potency result is “inactive”.

Consider `Fc1ccc(Br)cc1/C=N/n1cnnc1`, for which the Potency result is “inactive”.

Consider `O=C(Cn1nnc(-c2ccccc2)n1)NCc1ccc2c(c1)OCO2`, for which the Potency entry was “inactive”.

With `CCC[C@H]1C(=O)N2C(N(C)C)=Nc3ccc(C)cc3N2C1=O`, the Potency result was “inactive”.

On to `CCOC(=O)C(C(=O)OCC)C(C#N)c1ccccc1` (configuration not stated), for which the Potency entry was “inactive”.

In the case of `CC1=CC(C)(C)N(C(=O)CSc2nnc(-c3ccccc3)o2)c2ccc(C)cc21`, the Potency was 2 µM (active).

In the case of `COCCOC(=O)C1=C(C)NC(=O)CC1c1cc2c(cc1Br)OCO2` (configuration not stated), the Potency result was “inactive”.

Values taken from PubChem BioAssay AID938 (National Center for Advancing Translational Sciences (NCATS), 2007).
